In all, about 98,000 compounds went through this assay and about 4,900 (5%) were called active. Cut-off read from the data, not from the text of the source: active = inhibition above about 30%; inactive = the rest. The full list was thinned out, with actives kept by preference.
Test: yeast control strain growth suppression – counter-screen for post-Golgi transport modulator project, primary screen (AID 738)
Settings: efflux-deficient yeast background strain, growth absorbance A615, 16 h; at 10 µM; stronger effect = higher value

Row | Compound | inhibition
1 | O=S(=O)(/N=C(/Nc1ccccn1)c1ccccc1)c1ccc(Cl)cc1 | 1.53% (inactive)
2 | COc1ccc(C(c2nnnn2C2CCCCC2)N2CCN(c3ccccc3F)CC2)cc1 (configuration not stated) | 50.5% (active)
3 | O=C(Nc1nccs1)C1CCN(S(=O)(=O)c2ccc(Cl)c(C(F)(F)F)c2)CC1 | 17.7% (inactive)
4 | CN(C)S(=O)(=O)c1ccc(N2CCCC2)c(C(=O)NCc2ccccc2)c1 | 4.17% (inactive)
5 | Cc1cccc(N2CCN(C(=O)c3cnn4c(C(F)F)cc(-c5ccccc5)nc34)CC2)c1C | 61.4% (active)
6 | O=C(NCc1cccnc1)c1cccnc1Sc1ccc(Cl)cc1 | -2.08% (inactive)
7 | CNC(=O)c1csc(-c2ccccc2)n1 | -5.25% (inactive)
8 | CC(=O)Oc1ccc2c(C)c(CC(C)O)c(=O)oc2c1 (configuration not stated) | 9.1% (inactive)
9 | COC(=O)c1[nH]c2ccccc2c1NC(=O)CN1CCCc2ccccc21 | 43.4% (active)
10 | CN(C)/C=C(\C#N)C(=O)c1cccnc1Oc1cccc(F)c1 | 10.6% (inactive)
11 | COc1ccc(Cc2nnc(SCC(=O)c3cccc([N+](=O)[O-])c3)n2C)cc1 | 3.08% (inactive)
12 | O=c1oc2c(Cl)cc(Cl)cc2cc1-c1nnc(Nc2ccccc2F)s1 | -3.4% (inactive)
13 | CCCSc1nc2c(c(=O)n(C)c(=O)n2C)n1Cc1ccc(C)cc1 | 51.8% (active)
14 | COc1ccc(C)cc1S(=O)(=O)NC1CCCCC1 | 2.46% (inactive)
15 | COc1ccccc1C1C2=C(COC2=O)Nc2cc3c(cc21)OCO3 (configuration not stated) | 6.27% (inactive)
16 | Cc1ccc(C(=O)Nc2ccc3c(c2)OCO3)cc1S(=O)(=O)N1CCCCC1 | 16.4% (inactive)
17 | O=C(OCN1C(=O)c2ccccc2C1=O)/C(=C\c1ccco1)NC(=O)c1ccccc1 | -11.4% (inactive)
18 | CC(C)C(c1nnnn1C1CCCC1)N1CCN(c2ccccc2F)CC1 (configuration not stated) | 42.7% (active)
19 | CCC(=O)NC(NCC1CCCO1)C(Cl)(Cl)Cl (configuration not stated) | -2.21% (inactive)
20 | CCCCNC(=O)CSc1nc2ccc(NC(=O)CSc3nnc(COc4ccccc4C)n3C)cc2s1 | -0.61% (inactive)
21 | CCOC(=O)c1c(NC(=O)c2ccc(N3CCOCC3)c([N+](=O)[O-])c2)sc(C)c1C | 3.45% (inactive)

Row | Compound | inhibition
22 | COc1ccc(NC(=O)/C(Cl)=C(/Cl)S(=O)Cc2ccc(C)cc2)cn1 (configuration not stated) | 102% (active)
23 | O=C(CN1CCN(S(=O)(=O)c2ccc3ccccc3c2)CC1)NC(=O)NC1CCCCC1 | 19.7% (inactive)
24 | COc1ccccc1-c1n[nH]c2c1[C@H](C)CC[C@H]2C(C)C | 38% (active)
25 | CC(=O)NNc1cc(=O)c2c(=O)n(C)c(=O)n(C)c2[nH]1 | 0.97% (inactive)
26 | COc1ccc(NC(=O)Nc2ccc3nc(C)c(C)nc3c2)cc1 | 8.79% (inactive)
27 | O=C(Cc1ccc(S(=O)(=O)N2CCCC2)s1)NC1CCCCCC1 | 31.8% (active)
28 | COC(=O)c1ccc(Sc2ccc(F)cc2)c(N)c1 | 7.42% (inactive)
29 | O=C(COc1ccc(Cl)cc1)N1CCN(c2cccc(C(F)(F)F)c2)CC1 | 27.6% (inactive)
30 | CC1=NN(C(=O)Cc2ccc(C)cc2)C(O)(c2cccnc2)C1 (configuration not stated) | 4.82% (inactive)
31 | O=c1cc(CN2CCN(c3cccc(Cl)c3)CC2)c2cc3c(cc2o1)CCCC3 | 1.31% (inactive)
32 | CCOc1ccc(Cn2c(SCCCCC#N)nc3c2c(=O)n(C)c(=O)n3C)cc1OCC | 8.56% (inactive)
33 | Clc1cccc(-c2nc3nc4ccccc4nc3n2Cc2ccco2)c1 | 32.4% (active)
34 | CCOc1c2ccc(C(=O)NC3CCCc4ccccc43)cc2nn1CC (configuration not stated) | -2.36% (inactive)
35 | O=C(Nc1ccc2c(c1)OCCO2)c1cnccn1 | 14.2% (inactive)
36 | CCOc1c(Cl)cc(/C=N/O)cc1OC | -0.28% (inactive)
37 | CCC1(CC)NC(=O)N(CC(=O)OCC(=O)Nc2ccc(C(F)(F)F)cc2)C1=O | 5.34% (inactive)
38 | Cc1cc2cc3c(N)[nH]nc3nc2cc1C | 8.93% (inactive)
39 | CC(C)(C)c1cc2cccnc2n1Cc1cccc(F)c1 | -2.87% (inactive)
40 | Cc1nc2ccccc2c(=O)n1CCCn1ccnc1 | 1.67% (inactive)
41 | CCOC(=O)c1[nH]c2ccccc2c1N=C(C)N(CC)CC | -8.42% (inactive)
42 | CC1C/C(=N/NC(=O)c2cccs2)CC(C)(C)C1 (configuration not stated) | 9.76% (inactive)

Row | Compound | inhibition
43 | Cc1c(Br)c([N+](=O)[O-])nn1C(C)C(=O)Nc1nccs1 (configuration not stated) | 23.8% (inactive)
44 | Cc1ccc2c(c1)-c1c(ssc1=S)C(C)(C)N2C(=O)CN1C(=O)c2ccccc2C1=O | 60.3% (active)
45 | CC(C)OCCCNC(=O)C1CC(=O)N(C2CCCCCCC2)C1 (configuration not stated) | 0.87% (inactive)
46 | Cc1cc(C)c2c(-n3cccc3)c(C(=O)NNS(=O)(=O)c3ccc(F)cc3)sc2n1 | 4.13% (inactive)
47 | Cc1cc(C)n2nc(C(=O)NC(C)(C)C)nc2n1 | 4.47% (inactive)
48 | CCOc1ccc(OCC)c(NC(=O)CN(C)S(=O)(=O)c2cccc3nsnc23)c1 | 0.74% (inactive)
49 | Cc1ccc(-c2nnc(C)c(N3CC(C)OC(C)C3)n2)cc1 (configuration not stated) | 20.1% (inactive)
50 | CSc1cc(C)n(-c2ccccc2C)c(=S)c1C(C)=O | 4.46% (inactive)
51 | CCCCC(CCC(=O)Nc1ccc(C(=O)OCC)cc1)C(=O)O (configuration not stated) | -4.81% (inactive)
52 | O=C1c2ccccc2C2=Nc3ccccc3SC(c3ccccc3F)C12 (configuration not stated) | 95.4% (active)
53 | Cc1nc(Cl)c2oc3ccccc3c2n1 | -0.78% (inactive)
54 | OC(COc1cccc(OCC(O)CN2CCCC2)c1)CN1CCCC1 (configuration not stated) | 0.3% (inactive)
55 | COc1ccc2c(c1)OC(O)(C(F)(F)C(F)F)CC2=O (configuration not stated) | 34.1% (active)
56 | Cc1ccc(-c2nc3ccccc3[nH]2)cc1NC(=O)c1sc2ccccc2c1Cl | 12.1% (inactive)
57 | O=C(CN1C(=O)CC(c2ccccc2)=Nc2ccccc21)NC1CCCCC1 | 7.73% (inactive)
58 | O=C(Nc1ccccc1N1CCN(c2ccccc2)CC1)c1cccc(F)c1 | 15.4% (inactive)
59 | COc1ccc(N(CC(=O)N/N=C/c2cccc3c2OCCO3)S(=O)(=O)c2ccc(NC(C)=O)cc2)cc1 | 0.15% (inactive)
60 | CCOC(=O)CSc1nnc(-c2cccc(Br)c2)o1 | 31.6% (active)
61 | Cc1ccc2cccc(S(=O)(=O)N3CCN(c4ccccc4F)CC3)c2n1 | 37.7% (active)
62 | O=C(OCC(O)C(O)COC(=O)c1ccccc1)c1ccccc1 (configuration not stated) | 5.59% (inactive)

Reference: PubChem BioAssay AID738 (SRMLSC, 2007)
